PubChem BioAssay (NCI)
The panel holds about 83,000 compounds, 20% with a hit somewhere; the sample as a whole holds those more often.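 Single-concentration screen, 48 h exposure, 96-well plates. Endpoint: percent growth. Below 10 = active.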 A number with no mark means an inactive call. Active and inactive are the calls of the source.

Legend:
Assay in all cases: NCI-60 one-dose screen, 48 h (100 = growth as untreated, 0 = no growth, -100 = all killed)
Conditions in all cases: 10 µM unless noted
[1] = tested on: NCI-H23 lung
[2] = tested on: NCI-H226 lung
[3] = tested on: NCI-H322M lung
[4] = tested on: HOP-62 NSCLC
[5] = tested on: NCI-H460 lung
[6] = tested on: HOP-92 NSCLC
[7] = tested on: NCI-H522 lung
[8] = tested on: A549/ATCC NSCLC
[9] = tested on: 786-0 renal
[10] = tested on: COLO 205 colon

CC(=O)ON1CCCC(P(=O)(OCCSC(=O)C(C)(C)C)OCCSC(=O)C(C)(C)C)C1=O (stereo not given)
growth [1]: 45.9% | growth [2]: 33.6% | growth [3]: 46.1% | growth [4]: 32% | growth [5]: 16.1% | growth [6]: 29.4% | growth [7]: 28.9% | growth [8]: 33.5% | growth [9]: 19.1% | growth [10]: 27.5%

Cc1ccc(NC(=O)Cn2c(Br)nc3c2c(=O)n(C)c(=O)n3C)cc1
growth [1]: 22.7% | growth [2]: -13.2% (active) | growth [3]: 30.6% | growth [4]: 6.37% (active) | growth [5]: 14.6% | growth [6]: -2.3% (active) | growth [7]: 62.6% | growth [8]: 27.1% | growth [9]: -67.1% (active) | growth [10]: 19.5%

CCOC(=O)CC1CSC(Nc2ccccc2)=N1 (stereo not given)
growth [1]: 98% | growth [2]: 105% | growth [3]: 96.5% | growth [4]: 100% | growth [5]: 109% | growth [6]: 120% | growth [7]: 94.9% | growth [8]: 95.3% | growth [9]: 98.7% | growth [10]: 125%

CC(=O)O[C@H]1C[C@@H]2C(C)(C)C(=O)CC[C@@]2(C)c2ccc(C(C)C)cc21
growth [1]: 102% | growth [2]: 101% | growth [3]: 109% | growth [4]: 109% | growth [5]: 107% | growth [6]: 96.5% | growth [7]: 98.3% | growth [8]: 107% | growth [9]: 93.9% | growth [10]: 115%

NS(=O)(=O)c1ccc(-c2cc(-c3nnc(SCC(=O)Nc4ccc(C(=O)/C=C/c5ccc(Cl)cc5)cc4)n3-c3ccccc3)c3ccccc3n2)cc1
growth [1]: 102% | growth [2]: 96.6% | growth [3]: 89.3% | growth [4]: 100% | growth [5]: 97.7% | growth [6]: 93.1% | growth [7]: 89.9% | growth [8]: 95% | growth [9]: 73.4% | growth [10]: 103%

C=CCOC(=O)C1=C(C)N(CC)C(=O)NC1c1c(Cl)n(C)c2ccccc12 (stereo not given)
growth [1]: 96% | growth [2]: 106% | growth [3]: 78.8% | growth [4]: 103% | growth [5]: 99% | growth [6]: 68.1% | growth [7]: 85.3% | growth [8]: 87.6% | growth [9]: 95.7% | growth [10]: 108%

COc1cc2c(cc1OCCCCN1CCN(C(=S)SCCC(C#N)(c3ccccc3)c3ccccc3)CC1)N=C[C@@H]1CCCN1C2=O
growth [1]: -33.8% (active) | growth [2]: -44.2% (active) | growth [3]: -81.1% (active) | growth [4]: 7.67% (active) | growth [5]: -73.9% (active) | growth [6]: -72.4% (active) | growth [7]: -54.1% (active) | growth [8]: -32.1% (active) | growth [9]: -85.2% (active) | growth [10]: -7.95% (active)

CCN1C(=O)N(CC)C2C1NN=c1s/c(=C\c3ccc[nH]3)c(=O)n12 (stereo not given)
growth [1]: 42.9% | growth [2]: 68% | growth [3]: 36.5% | growth [4]: 25.9% | growth [5]: 4.38% (active) | growth [6]: 54.2% | growth [7]: -15.6% (active) | growth [8]: 7.44% (active) | growth [9]: 31% | growth [10]: 4.65% (active)

N#C/C(=C\C=C\c1ccc(-c2cc(Cl)ccc2Cl)o1)c1nc2ccccc2s1
growth [1]: 83.7% | growth [2]: 78.3% | growth [3]: 95% | growth [4]: 87.7% | growth [5]: 103% | growth [6]: 89.1% | growth [7]: 94.4% | growth [8]: 99.4% | growth [9]: 102% | growth [10]: 92.9%

COc1cccc(NCc2nnc(Nc3ccc(Cl)cc3)c3ccccc23)c1
growth [1]: 2.05% (active) | growth [2]: -22.9% (active) | growth [3]: 3.32% (active) | growth [4]: -17.1% (active) | growth [5]: 0.101% (active) | growth [6]: -32.8% (active) | growth [7]: -43.8% (active) | growth [8]: 2.56% (active) | growth [9]: -5.76% (active) | growth [10]: -22.2% (active)

CN(CCCNC(=O)Cc1ccc2ccc3cccc4ccc1c2c34)CCCNc1cc(-c2ccc3ccccc3c2)nc2ccccc12
growth [1]: -82.1% (active) | growth [2]: -39.5% (active) | growth [3]: -83.2% (active) | growth [4]: -85.9% (active) | growth [5]: -73.9% (active) | growth [6]: -88.8% (active) | growth [7]: -42.9% (active) | growth [8]: 1.17% (active) | growth [9]: -80.2% (active) | growth [10]: -77.3% (active)

O=C(Nc1cnc(Nc2ccc(N3CCOCC3)nc2)nc1Oc1ccc(C(F)(F)F)cc1)c1ccncc1
growth [1]: 70% | growth [2]: 92.8% | growth [3]: 87.3% | growth [4]: 93.1% | growth [5]: 74.3% | growth [6]: 94.1% | growth [7]: 82.8% | growth [8]: 80.5% | growth [9]: 96.8% | growth [10]: 99.8%

COc1ccc(C2=CC(c3cc(OC)c(OC)c(OC)c3)n3ncnc3N2)cc1 (stereo not given)
growth [1]: 29.1% | growth [2]: 51.1% | growth [3]: 43% | growth [4]: 9.09% (active) | growth [5]: 0.735% (active) | growth [6]: 27% | growth [7]: -13.3% (active) | growth [8]: 14.3% | growth [9]: 17.9% | growth [10]: -64.8% (active)

O=C(CCCCCNC(=O)c1cc(=O)c(O)co1)Nc1ccccc1
growth [1]: 99.1% | growth [2]: 105% | growth [3]: 97.2% | growth [4]: 115% | growth [5]: 111% | growth [6]: 99.8% | growth [7]: 90.9% | growth [8]: 97.6% | growth [9]: 97.5% | growth [10]: 120%

CCNc1ccc(-c2nc3ccccc3n3cccc23)cc1
growth [1]: 79.6% | growth [2]: 68.8% | growth [3]: 76.7% | growth [4]: 83.4% | growth [5]: 88.8% | growth [6]: 63.7% | growth [7]: 71.3% | growth [8]: 75.6% | growth [9]: 86% | growth [10]: 95.2%

c1nc2ccc(-c3cc4ccc5[nH]ncc5c4c4c3CCCC4)cc2[nH]1
growth [1]: 78.8% | growth [2]: 57.1% | growth [3]: 41% | growth [4]: 74.3% | growth [5]: 63.1% | growth [6]: 66% | growth [7]: 37.5% | growth [8]: 65.1% | growth [9]: 43.6% | growth [10]: 52.2%

CN(C)CCCC1(c2ccc(F)cc2)OCc2cc(-c3cc4ccccc4s3)ccc21 (stereo not given)
growth [1]: 76.8% | growth [2]: 67.9% | growth [3]: 56.8% | growth [4]: -65.8% (active) | growth [5]: -78.1% (active) | growth [6]: 26.8% | growth [7]: -9.87% (active) | growth [8]: -67.1% (active) | growth [9]: 57.8% | growth [10]: -65.6% (active)

CCc1n(Cc2ccc3ccccc3n2)cc[n+]1Cc1ccc2ccccc2n1
growth [1]: 16% | growth [2]: 48.4% | growth [3]: 73.1% | growth [4]: 40.9% | growth [5]: 34.8% | growth [6]: -11.9% (active) | growth [7]: -3.51% (active) | growth [8]: 57.4% | growth [9]: 77.6% | growth [10]: -38.9% (active)

C#CC#CC#CC#CC#CC#CC#CC#CC[C@@H]1OC[C@@H](COC(=O)O[C@@H](C(=O)O[C@H]2C[C@@]3(O)[C@@H](OC(=O)c4ccccc4)[C@@H]4[C@]5(OC(C)=O)CO[C@@H]5C[C@H](O)[C@@]4(C)C(=O)[C@H](OC(C)=O)C(=C2C)C3(C)C)[C@@H](NC(=O)c2ccccc2)c2ccccc2)O1
growth [1]: 27.1% | growth [2]: 32.3% | growth [3]: 23.5% | growth [4]: 95.2% | growth [5]: 99.7% | growth [6]: 42.9% | growth [7]: 92.4% | growth [8]: 94.7% | growth [9]: 16.3% | growth [10]: 108%

COC(=O)c1c2c(c(C)[n+]([O-])c1C)C(=O)C(NCc1cccc(Cl)c1)=CC2=O
growth [1]: 14.7% | growth [2]: 79.8% | growth [3]: 1.86% (active) | growth [4]: 41.6% | growth [5]: 10.1% | growth [6]: 38% | growth [7]: -10.4% (active) | growth [8]: 6.34% (active) | growth [9]: 39.5% | growth [10]: -50.3% (active)

O=C(Nc1ccc(Cl)cc1)Oc1c(Cl)c(Cl)c(Cl)c(Cl)c1Cl
growth [1]: 86.1% | growth [2]: 89.6% | growth [3]: 95.2% | growth [4]: 85.6% | growth [5]: 101% | growth [6]: 41% | growth [7]: 83.2% | growth [8]: 93.3% | growth [9]: 94.7% | growth [10]: 105%

CN(CCCNC(=O)CCOCCOCCOCCNC(=O)Cc1ccc2ccc3cccc4ccc1c2c34)CCCNc1cc(-c2ccc3ccccc3c2)nc2ccccc12
growth [1]: -82.9% (active) | growth [2]: -47.1% (active) | growth [3]: -88.4% (active) | growth [4]: -90.4% (active) | growth [5]: -82.6% (active) | growth [6]: -88.2% (active) | growth [7]: -59% (active) | growth [8]: -33.9% (active) | growth [9]: -85.6% (active) | growth [10]: -87.7% (active)

Cc1ccc2c(-n3nc(C#N)c(C#N)c3N)cc(=O)[nH]c2c1
growth [1]: 88.9% | growth [2]: 78.7% | growth [3]: 66.8% | growth [4]: 68.1% | growth [5]: 81.1% | growth [6]: 84.3% | growth [7]: 77% | growth [8]: 91% | growth [9]: 85.3% | growth [10]: 97.8%

O=C1/C(=C/c2ccccn2)NC(=S)N1c1ccccc1Cl
growth [1]: 56.4% | growth [2]: 78.3% | growth [3]: 66.7% | growth [4]: 38.9% | growth [5]: 31.2% | growth [6]: 102% | growth [7]: 58.1% | growth [8]: 51% | growth [9]: 31.8% | growth [10]: 66.4%

O=C(c1c[nH]c2ccccc12)c1n[nH]c(=S)n1-c1cccc(Br)c1
growth [1]: 87.2% | growth [2]: 83.1% | growth [3]: 77.7% | growth [4]: 81.7% | growth [5]: 75% | growth [6]: 84.2% | growth [7]: 80% | growth [8]: 86.5% | growth [9]: 103% | growth [10]: 99%

CNC(=O)c1ccccc1Nc1nc(Nc2cc(OC)c(OC)c(OC)c2)ncc1Br
growth [1]: -45.2% (active) | growth [2]: 10.1% | growth [3]: -23.2% (active) | growth [4]: -32.8% (active) | growth [5]: -36.9% (active) | growth [6]: 53.6% | growth [7]: -49.8% (active) | growth [8]: -10.4% (active) | growth [9]: -18.1% (active) | growth [10]: -71.3% (active)

Cc1ccc(/C=C/C(=O)Nc2ncc(Cc3ccc(F)cc3)s2)o1
growth [1]: 75.2% | growth [2]: 85.8% | growth [3]: 59.4% | growth [4]: 55.1% | growth [5]: 30.4% | growth [6]: 77.8% | growth [7]: 38% | growth [8]: 49% | growth [9]: 66.5% | growth [10]: 31.8%
